Our source for the composite z-score, z-score and composite Z-score values is PubChem BioAssay.

Active and inactive are the calls of the source.

The subject of assay [1] is Human papillomavirus type 1a protein E7 (residues 44-93). As to the kind of experiment: small molecules binding HPV E7 44-93 – biochemical, small-molecule microarray, residues 44-93, 635 nm fluorescence, primary screen (AID 1108).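 Further: E7 fragment applied at 1 µg/mL in TBST for 1 h at 4 C; score combines spot fluorescence with its signal to noise ratio.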 The note with it: fluorescence 635 nm, higher = more signal.
Assay [2] can be described thus: hepatitis C replication reporter changes, two-sided – Huh7 cells, luciferase reporter, HCV replication inhibitor project, primary screen (AID 1109).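 Further: huh7 hepatoma cells harbouring a luciferase neomycin HCV replicon reporter; luciferase luminescence as measure of HCV replicon replication; test concentration not given here.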 The note with it: Huh7 HCV replicon luciferase reporter, 48 h; higher = more signal. For orientation: A reporter such as luciferase makes a cellular process visible.
Assay [3] has as its target Left-right determination factor 2 (Homo sapiens) (UniProt O00292). As to the kind of experiment: small molecules binding LEFTY2 protein – biochemical, small-molecule microarray, 635 nm fluorescence scan, primary screen (AID 1110). Conditions: higher = more signal.
In assay [4] the target is Calmodulin-1 (Homo sapiens) (UniProt P0DP23). Briefly: small molecules binding calmodulin-1 with EGTA – biochemical, small-molecule microarray, Cy5-labelled CALM1, profiling panel (AID 1111).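 Further: labelled calmodulin applied in Tris saline Tween buffer holding calcium plus EGTA and DTT.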 Conditions: Cy5-CALM1 binding fluorescence, higher = more signal.
The target is the same in assay [5]. Briefly: small molecules binding Ca-loaded calmodulin-1 – biochemical, small-molecule microarray, Cy5-labelled CALM1, plus calcium, artefact control for SMM control-protein annotation, profiling panel (AID 1112).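 Further: score merges spot fluorescence with signal to noise from triplicate slides.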 Conditions: Cy5-CALM1 binding fluorescence, higher = more signal.
Assay [6] in a line: probe aWnt5a binding to arrayed compounds – biochemical, biotinylated probe, 635/667 nm fluorescence, primary screen (AID 1113).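 Further: score merges 667 nm fluorescence intensity with signal-to-noise per printed feature.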 The note with it: small-molecule microarray, higher = more signal.
The nature of assay [7]: probe aShh binding to arrayed compounds – biochemical, biotinylated probe, 635/667 nm fluorescence, primary screen (AID 1114).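 Further: probe is biotin-labelled aShh protein from a stem cell growth factor screen; measures binding of labelled protein to compounds printed on the slide; score merges feature fluorescence at 667 nm with signal-to-noise.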 The note with it: small-molecule microarray, higher = more signal.
A short description of assay [8]: probe aNog binding to arrayed compounds – biochemical, biotinylated probe, 635/667 nm fluorescence, primary screen (AID 1115).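 Further: probe is biotinylated aNog protein used at 0.15 µg/mL for 1 h at 4 C; z-score combines 667 nm fluorescence of each spot with its signal to noise.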 The note with it: small-molecule microarray, higher = more signal.
The target in assay [9] is Torsin-1A-interacting protein 1 (Homo sapiens) (UniProt Q5JTV8). Briefly: compound microarray binding of lysate hLAP1 – cell lysate, small-molecule microarray, COS7 lysate, 635/667 nm fluorescence, primary screen (AID 1116). The note with it: 635 nm fluorescence, higher = more signal.
Sequence of Torsin-1A-interacting protein 1 (Homo sapiens) (Q5JTV8 whole entry, looked up): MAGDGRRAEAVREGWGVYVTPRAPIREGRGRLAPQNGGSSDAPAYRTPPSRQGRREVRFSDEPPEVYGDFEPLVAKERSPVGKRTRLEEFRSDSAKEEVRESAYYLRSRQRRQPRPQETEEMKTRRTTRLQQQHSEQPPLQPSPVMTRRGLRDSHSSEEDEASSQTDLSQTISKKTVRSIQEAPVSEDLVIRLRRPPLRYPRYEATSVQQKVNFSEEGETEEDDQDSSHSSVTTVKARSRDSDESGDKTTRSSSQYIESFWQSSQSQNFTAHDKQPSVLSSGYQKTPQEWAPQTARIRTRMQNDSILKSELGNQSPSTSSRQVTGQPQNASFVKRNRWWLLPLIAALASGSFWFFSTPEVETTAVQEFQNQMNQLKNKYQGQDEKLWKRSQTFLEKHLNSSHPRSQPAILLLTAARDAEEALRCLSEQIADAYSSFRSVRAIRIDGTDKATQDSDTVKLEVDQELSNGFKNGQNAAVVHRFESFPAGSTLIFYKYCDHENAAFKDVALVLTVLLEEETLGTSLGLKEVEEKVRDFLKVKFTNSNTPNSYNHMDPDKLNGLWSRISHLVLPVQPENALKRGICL
For assay [10], the target named is Alpha-bungarotoxin (Bungarus multicinctus) (UniProt P60615). Briefly: compounds binding labelled alpha-BTX control protein – biochemical, small-molecule microarray, Alexa647 label, 635/667 nm fluorescence, artefact control for SMM control protein annotation, profiling panel (AID 1117). The note with it: alpha-BTX-A647 binding fluorescence, higher = more signal.
Sequence of Alpha-bungarotoxin (Bungarus multicinctus) (P60615 whole entry, looked up): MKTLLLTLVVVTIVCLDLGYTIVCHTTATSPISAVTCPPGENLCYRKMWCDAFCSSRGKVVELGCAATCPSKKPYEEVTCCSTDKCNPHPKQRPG
The target in another assay is Albumin (Bos taurus) (UniProt P02769). Briefly: compounds binding labelled BSA control protein – biochemical, small-molecule microarray, Alexa647 label, 635/667 nm fluorescence, artefact control for SMM control protein annotation, profiling panel (AID 1118).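 Further: score merges 667 nm emission intensity and signal-to-noise per printed compound spot.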 The note with it: BSA-A647 binding, fluorescence 635 nm, higher = more signal.
Sequence of Albumin (Bos taurus) (P02769 whole entry, looked up): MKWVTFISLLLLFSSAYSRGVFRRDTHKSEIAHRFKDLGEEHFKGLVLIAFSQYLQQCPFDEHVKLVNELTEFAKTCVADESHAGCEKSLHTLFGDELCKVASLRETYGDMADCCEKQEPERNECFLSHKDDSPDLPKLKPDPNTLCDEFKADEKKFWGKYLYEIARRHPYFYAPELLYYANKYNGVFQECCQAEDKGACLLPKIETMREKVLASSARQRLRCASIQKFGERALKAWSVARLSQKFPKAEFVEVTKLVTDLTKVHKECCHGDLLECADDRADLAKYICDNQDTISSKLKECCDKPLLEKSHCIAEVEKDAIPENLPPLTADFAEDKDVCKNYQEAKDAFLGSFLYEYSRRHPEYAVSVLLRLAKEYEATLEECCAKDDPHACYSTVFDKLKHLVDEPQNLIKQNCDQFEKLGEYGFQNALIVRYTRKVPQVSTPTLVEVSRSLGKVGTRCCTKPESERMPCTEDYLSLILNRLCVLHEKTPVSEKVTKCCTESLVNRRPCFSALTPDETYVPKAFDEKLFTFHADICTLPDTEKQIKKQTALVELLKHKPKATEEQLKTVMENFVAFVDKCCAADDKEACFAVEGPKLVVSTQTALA
Assay [11] is described as follows: probe aXIP binding to arrayed compounds – biochemical, NeuroSMM set, 635/667 nm fluorescence, primary screen (AID 1119).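 Further: probe is the protein aXip251-270 applied at 1 µg/mL to compound-printed slides; binding of probe to printed compounds measured as 667 nm fluorescence plus signal to noise.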 The note with it: small-molecule microarray, higher = more signal, called active from +8 up or from −8 down.
The nature of assay [12]: probe aNOTCH3 binding on compound microarray – biochemical, small-molecule microarray, 635/667 nm fluorescence, primary screen (AID 1120).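 Further: probe is a biotin-tagged antibody raised against NOTCH3 rather than NOTCH3 protein; score merges spot fluorescence near 667 nm with spot signal to noise.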 Conditions: higher = more signal.
Assay [13] in a line: probe aNOTCH2 binding on compound microarray – biochemical, small-molecule microarray, 635/667 nm fluorescence, primary screen (AID 1121).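 Further: score merges feature fluorescence read at 667 nm with its signal to noise.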 Conditions: higher = more signal.
The target in assay [14] is Carbonic anhydrase 2 (Homo sapiens) (UniProt P00918). Briefly: compounds binding carbonic anhydrase 2 – biochemical, small-molecule microarray, Alexa647-labelled CAII, profiling panel (AID 1122). The note with it: CAII-A647 binding fluorescence, higher = more signal.
A short description of assay [15]: COS7 lysate on small-molecule microarray, probe aHis, 635 nm (AID 1123).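 Further: z-score combines 667nm fluorescence intensity with signal-to-noise per printed compound spot.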 The note with it: COS7 cell lysate, fluorescence, higher = more signal.
The nature of assay [16]: probe aLAP1 signal on lysate-treated microarray – cell lysate, small-molecule microarray, COS7 lysate, primary screen (AID 1124).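 Further: lysate comes from COS7 cells expressing LAP1 and is applied at 0.3 µg/mL; score merges spot fluorescence near 667 nm with signal-to-noise over triplicate slides.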 The note with it: probe aLAP1, fluorescence, higher = more signal.
For a further assay, the system named is Sam68 (KHDRBS1). Briefly: compounds binding KHDRBS1 protein – biochemical, small-molecule microarray, 635 nm fluorescence, primary screen (AID 1125).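 Further: score merges 667 nm channel intensity with signal to noise over triplicate slides.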 The note with it: higher = more signal.
Assay [17] relates to Chordin-like protein 2 (CHRDL2). Briefly: compounds binding chordin-like 2 – biochemical, small-molecule microarray, 635 nm fluorescence, primary screen (AID 1126).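 Further: printed compound slides probed with Chrdl2 protein at 4 µg/mL for 1 h at 4 C; score merges 667 nm emission intensity with signal to noise over three replicate slides.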 The note with it: fluorescence 635 nm, higher = more signal.
For assay [18], the target named is Concanavalin-A (Canavalia ensiformis) (UniProt P02866). As to the kind of experiment: compounds binding concanavalin A lectin – biochemical, small-molecule microarray, Alexa647 label, 635 nm, artefact control for SMM control protein annotation, primary screen (AID 1127).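 Further: z combines 667 nm emission intensity with signal-to-noise across three replicate slides.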 The note with it: ConA-A647 binding fluorescence, higher = more signal.
Sequence of Concanavalin-A (Canavalia ensiformis) (P02866 whole entry, looked up): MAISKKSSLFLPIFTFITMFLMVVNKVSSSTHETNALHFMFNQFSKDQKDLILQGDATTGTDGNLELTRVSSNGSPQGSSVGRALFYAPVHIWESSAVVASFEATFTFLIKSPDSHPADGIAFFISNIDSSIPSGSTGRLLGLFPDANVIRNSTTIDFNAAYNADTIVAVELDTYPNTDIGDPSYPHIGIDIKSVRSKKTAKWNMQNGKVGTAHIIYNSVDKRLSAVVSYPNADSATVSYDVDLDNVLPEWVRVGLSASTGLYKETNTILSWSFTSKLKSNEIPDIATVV

Sequence of Left-right determination factor 2 (Homo sapiens) (O00292 whole entry, looked up): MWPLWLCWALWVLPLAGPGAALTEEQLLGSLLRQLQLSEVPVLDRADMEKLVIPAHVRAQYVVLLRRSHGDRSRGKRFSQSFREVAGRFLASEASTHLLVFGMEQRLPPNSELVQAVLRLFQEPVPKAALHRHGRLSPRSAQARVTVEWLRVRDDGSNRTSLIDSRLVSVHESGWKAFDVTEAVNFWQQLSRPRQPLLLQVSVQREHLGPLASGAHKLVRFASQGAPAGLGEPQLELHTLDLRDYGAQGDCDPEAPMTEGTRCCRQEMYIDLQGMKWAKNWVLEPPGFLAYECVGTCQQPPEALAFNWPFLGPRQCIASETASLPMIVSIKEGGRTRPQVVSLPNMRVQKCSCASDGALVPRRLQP

Consider `CCN1C(=O)[C@H]2[C@H]3[C@H](O)[C@H](O)CC(=NOCC=C(C)CCC=C(C)C)[C@@H]3CC[C@H]2C1=O`, for which the composite z-score in assay [1] was 0.57; in [3], 1.29; in assay [4], -1.09; in assay [5] it was -0.347; in assay [6], -0.087; in assay [7] it was -0.282. For the same compound, the composite z-score in assay [8] is -0.158; in [9], 0.0411; in [10], 0.791; with Albumin (Bos taurus), 0.44; in [12] it was 0.144; in assay [13], -0.118. Further, the composite z-score in [14] worked out at 0.0577; in [15] it was 0.162; in [16], 0.39; in the assay with Sam68 (KHDRBS1) it was 1.25; in assay [17], 1.39; in [18], 0.13. In [2], the z-score was -0.44. The composite Z-score in assay [11] was -0.496 (inactive).
As to `C#CCCCON=C1C[C@@H](O)[C@@H](O)[C@@H]2[C@@H]3C(=O)N(C[C@@H]4CCCO4)C(=O)[C@@H]3CC[C@H]12`, the composite z-score in assay [1] was 0.592; in assay [3] it was 0.397; in assay [4] it was 0.256; in [5] it was -0.0973; in [6], -0.096; in [7], -0.2. For the same compound, the composite z-score is -0.462 in [8]; 0.742 in assay [9]; 0.355 in assay [10]; 0.541 with Albumin (Bos taurus); -0.0662 in assay [12]; -0.115 in [13]. In addition, the composite z-score in [14] was 0.239; in assay [15], 0.335; in assay [16], 0.142; in the assay on Sam68 (KHDRBS1) it was 0.63; in assay [17] it was 0.249; in assay [18] it was 0.732. The compound further gave a z-score in [2] of 0.403. In addition, in assay [11], the composite Z-score was 1.11 (inactive).
`CCOC(=O)NN=C1C[C@@H](O)[C@@H](O)[C@@H]2[C@@H]3C(=O)N(c4ccc(F)cc4F)C(=O)[C@@H]3CC[C@H]12`: the composite z-score is 0.108 in assay [1]; 0.42 in assay [3]; -0.244 in [4]; -0.212 in [5]; -0.126 in assay [6]; -0.289 in [7]. In addition, the composite z-score was 0.0775 in assay [8]; 0.59 in assay [9]; 0.21 in assay [10]; 0.123 with Albumin (Bos taurus); -0.0879 in assay [12]; -0.107 in assay [13]. Further, the composite z-score in assay [14] was -0.0212; in assay [15], 0.0971; in assay [16], 0.0173; with Sam68 (KHDRBS1), 0.108; in assay [17] it was 0.529; in assay [18], 0.0692. Moreover, the z-score in assay [2] amounted to 1.28. Further, the composite Z-score in assay [11] is -0.623 (inactive).
`CC(C)CON=C1C[C@@H](O)[C@@H](O)[C@@H]2[C@@H]3C(=O)N(C(C)(C)C)C(=O)[C@@H]3CC[C@@H]12`: the composite z-score is -0.219 in assay [1]; 1.1 in assay [3]; -1.39 in assay [4]; -2.27 in [5]; -0.178 in assay [6]; -0.229 in assay [7]. For the same compound, the composite z-score is -0.158 in assay [8]; 0.0031 in assay [9]; -0.718 in assay [10]; -0.708 with Albumin (Bos taurus); -0.157 in assay [12]; -0.14 in assay [13]. Moreover, the composite z-score in assay [14] is -0.488; in [15], -0.75; in assay [16], -0.0854; in the assay with Sam68 (KHDRBS1), 0.845; in [17] it was 1.5; in [18], -1.21. The compound also registered a z-score in assay [2] of -0.851. For the same compound, the composite Z-score in assay [11] is 0.11 (inactive).
In the case of `COc1ccc(COC(=O)NN=C2C[C@@H](O)[C@@H](O)[C@@H]3[C@@H]4C(=O)N(C(C)(C)C)C(=O)[C@@H]4CC[C@@H]23)cc1`, the composite z-score in assay [1] was 0.653; in assay [3] it was 1.27; in assay [4] it was 1.19; in assay [5] it was -0.306; in assay [6], -0.0566; in [7] it was -0.0626. Also, the composite z-score in [8] was 0.0498; in assay [9], 0.207; in assay [10], 0.751; in the assay with Albumin (Bos taurus), 0.584; in assay [12], 0.136; in assay [13] it was -0.167. The composite z-score in assay [14] was found to be 0.346; in assay [15], 0.685; in assay [16], 0.31; in the assay on Sam68 (KHDRBS1), 1.14; in assay [17] it was 0.59; in assay [18] it was 0.632. The compound also yielded a z-score in assay [2] of -0.828. For the same compound, the composite Z-score in assay [11] is 0.526 (inactive).
Regarding `C[C@H]1CC[C@@H](C(=O)O)N[C@@H]1c1cccc(N2CCCC2=O)c1`, the composite z-score in [1] is 0.4; in assay [3], 0.263; in assay [4], -0.438; in assay [5] it was -0.55; in [6] it was -0.178; in [7] it was -0.2. The composite z-score in [8] was -0.181; in [9], 0.0221; in assay [10] it was 0.197; with Albumin (Bos taurus), -0.0315; in assay [12], -0.173; in assay [13] it was -0.14. Also, the composite z-score is -0.192 in [14]; -0.101 in assay [15]; -0.127 in assay [16]; 0.0706 in the assay with Sam68 (KHDRBS1); 0.456 in assay [17]; 0.116 in assay [18]. Further, the z-score in assay [2] turned out to be 1.09. Moreover, the composite Z-score in assay [11] was -0.38 (inactive).
